SMILES strings stand for the structures. About 20 (1%) of roughly 1,700 compounds were called active. The sample as a whole holds a higher share of actives than the screen did. Unmarked numbers belong to inactive results. Cut-off read from the data, not from the text of the source: active = inhibition above about 26%; inactive = the rest.

The test system of this assay is Candida albicans multidrug efflux pump MDR1 (expressed in S. cerevisiae AD1-8u). Briefly: inhibitors of Candida albicans Mdr1 efflux, confirmation, flow cytometry, singleplex, Cherry Pick1 set (AID 588518).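 Note: 0% = DMSO vehicle and 100% = reference inhibitor; higher means more Nile Red retained so more efflux inhibition.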 To be noted: S. cerevisiae AD/CaMDR1, Nile Red efflux, at 10 µM, active compounds read high.
With `O=S(=O)(c1ccccc1)N1CCc2ccccc21`, the inhibition was 0.11%.
Next, `O=C(CNC(=O)c1ccc(-c2ccccc2)cc1)OCc1ccc(Cl)cc1`: 0.01%; `CCNc1c(NS(=O)(=O)c2ccc(C3CCCCC3)cc2)c(=O)oc2ccccc12`: -0.16%.
The same measure for `Cc1nn(C)cc1N1C(=O)c2cccc3c(N)ccc(c23)C1=O`: 0.11%; for `COc1cccc(-c2sc3ccc(OC)cc3c2-c2ccc(OCCN3CCCCC3)cc2)c1`: 20.7%.
Next, `CCOC(=O)c1c(NC(=S)NC(=O)c2ccco2)sc2c1CCCC2`: -0.19%; `Cc1cc(C(=O)Nc2ccc(C)c(S(=O)(=O)N3CCOCC3)c2)c2ccccc2n1`: -0.31%; `CCCCOc1ccc(C(=O)NCC(=O)OCC(=O)c2c(N)n(C)c(=O)n(C)c2=O)cc1`: -0.28%.
For `Cc1cc(C)cc(NC(=O)C(OC(=O)c2ccc(O)cc2)c2ccccc2)c1` (stereo unspecified), the inhibition was -0.15%.
Next, `COc1cccc(NC(=O)CN(C)C(=O)/C=C/c2cc(OC)ccc2OC)c1`: -0.16%; `CC(/C=C/c1ccccc1)=N\NC(=O)C1CC1(C)c1ccccc1` (stereo unspecified): -0.16%.
Next, `O=C1NC(=O)C2C1C(c1ccc([N+](=O)[O-])cc1)=NN2Cc1ccccc1` (stereo unspecified): 0.35%; `COc1ccccc1CSc1ncc(-c2ccc([N+](=O)[O-])cc2)[nH]1`: -0.17%.
The same measure for `Cc1cccc(NC(=O)COc2ccccc2C)n1`: -0.06%.
`CN1CCN(S(=O)(=O)c2ccc(NC(=S)NC(=O)C3CC3)cc2)CC1`: the inhibition is -0.06%.
Next, `COc1ccc(/C=C(\C#N)c2c[nH]c3ccccc23)cc1`: 0.1%; `C/C(N)=C(/C#N)C(=O)COC(=O)c1cc(-c2cccc(Br)c2)nc2ccccc12`: -0.13%.
The same measure for `CCOc1ccc(C2/C(=C(/O)c3ccc4c(c3)CC(C)O4)C(=O)C(=O)N2CCCn2ccnc2)cc1` (stereo unspecified): 0.05%; for `CSCCC(NC(=O)COc1ccccc1)C(=O)OCCOc1ccc(Br)cc1` (stereo unspecified): -0.39%; for `CN=C(c1ccccc1)c1c(C)cccc1C`: -0.14%.
Next, `COc1ccc(S(=O)(=O)N2CCOC2CNC(=O)C(=O)NCc2ccc(F)cc2)cc1` (stereo unspecified): 0.32%; `COc1ccc(C(=O)NC(=S)Nc2ccc(N3CCCC3)cc2)cc1OC`: -0.18%.
Regarding `CSCCC(NS(=O)(=O)c1ccc(C)cc1)C(=O)N1CCCC1` (stereo unspecified), the inhibition is -0.25%.
The same measure for `CCOC(=O)CNC(=O)CSc1nnnn1-c1cc(C)ccc1C`: -0.31%.
Next, `CCOc1ccccc1/C=c1\sc2nc(-c3ccco3)nn2c1=O`: 0.22%.
The same measure for `Cc1ccc(OCc2cc(C(=O)N(C)CCc3ccccc3)no2)cc1C`: -0.03%.
In the case of `COc1ccc(NC(=S)N2CCc3cc(OC)c(OC)cc3C2)cc1`, the inhibition is -0.21%.
The same measure for `C=CCC[C@@H](Cc1ccc(F)cc1)C(=O)OC[C@H](Cc1c[nH]c2ccccc12)NC(=O)[C@@H](CC=C)CC(=O)N(CCO)Cc1ccccc1`: 56.2% (active); for `Cc1ccc(N=C2NC(=O)/C(=C/C=C/c3ccco3)S2)cc1C`: 0.12%; for `Cc1ccc(Cn2nnc3c(=O)[nH]c(C4CCN(S(=O)(=O)/C=C/c5ccccc5)CC4)nc32)cc1`: -0.18%.
Next, `Cc1oc2cc3oc(=O)ccc3cc2c1C`: -0.03%; `CCCc1nnc(SCC(=O)Nc2ccc(C(=O)OCC)cc2)o1`: 0.19%; `COc1ccc(-c2sc3ccccc3c2-c2ccc(OCCN3CCOCC3)cc2)cc1`: 0.1%.
Regarding `CC(/C=N/NC(=O)c1cc(-c2ccc3ccccc3c2)n[nH]1)=C\c1ccco1`, the inhibition was -0.25%.
Next, `Cc1ccc(Cn2c(C)nc3c(c2=O)c2nc4ccccc4nc2n3Cc2ccco2)cc1`: 0.02%.
Next, `C[n+]1ccc(/C=C/c2c[nH]c3ccccc23)cc1`: 5.81%.
Next, `Cc1c(CCOC(=O)CC23CC4CC(CC(C)(C4)C2)C3)sc[n+]1Cc1ccc([N+](=O)[O-])cc1`: -0.01%; `CCNC(=O)c1c(O)c2cccc3c2n(c1=O)CC3`: -0.2%.
On to `Cc1csc(NC(=O)c2ccc(-c3ccc(Cl)cc3Cl)o2)n1`, for which the inhibition was 0.14%.
Next, `CN(C)S(=O)(=O)c1cc(C(=O)Nc2ccn(C)n2)c(Cl)cc1Cl`: -0.29%; `COc1ccc(C(=O)NC2CC(C)(C)Cc3c2cnn3-c2ccccc2)c(OC)c1` (stereo unspecified): -0.03%.
Next, `CCCCCCCCCCCCCCCC(=O)OC/C=C(C)/C=C/C=C(C)/C=C/C1=C(C)CCCC1(C)C`: -0.1%.
The same measure for `Cc1nc2c(C(=O)NCc3ccc4c(c3)OCO4)c[nH]n2c(=O)c1Cc1ccccc1F`: -0.28%; for `O=C(OCc1ccc(-c2ccccc2)cc1)c1cccc(O)c1`: -0.19%.
Consider `CCc1ccc(NC(=O)Cn2ncn3c(cc4ccccc43)c2=O)cc1`, for which the inhibition was -0.1%.
The same measure for `O=C(/C=C/c1c(Cl)cccc1Cl)NCc1ccccc1`: 0.02%.
For the molecule `O=C(Cc1ccccc1)NCC1OCCc2ccccc21` (stereo unspecified), the inhibition was -0.13%.
The same measure for `CCCc1nc(N2CCN(C)CC2)c2sc(=S)n(-c3ccccc3)c2n1`: -0.01%; for `COc1ccc(C(=O)NC2CCCc3c2cnn3-c2cccc(C)c2C)c(OC)n1` (stereo unspecified): -0.16%; for `O=C(CCCCCn1c(=O)[nH]c2ccccc2c1=O)NCCc1c[nH]c2ccccc12`: -0.03%.
The same measure for `COc1ccc2[nH]c3c(C)c4cc[n+](C)cc4c(C)c3c2c1`: 0.07%.
The same measure for `CC1CCc2c(sc(NC(=O)c3ccc(Cn4cc(Br)cn4)o3)c2C(N)=O)C1` (stereo unspecified): -0.1%; for `O=C(Cn1c(COc2ccccc2)nc2ccccc21)Nc1cc(Cl)c(Cl)cc1Cl`: 0.02%; for `CC12CCC(C(=O)N(c3cccc(Cl)c3)C1=O)C2(C)C` (stereo unspecified): -0.13%.
As to `Cc1ccc2c(c1)NC(=O)[C@@]1(C)[C@@H](c3ccccc3)[C@H]3COc4ccc(Cl)cc4[C@@H]3N1C2=O`, the inhibition was -0.01%.
Next, `CC[n+]1cc(C)ccc1/C=C/c1ccc(N(C)C)cc1`: 10.7%; `CCCCN1C(=O)/C(=C/C=C2/C=Cc3ccccc3N2CC)SC1=S`: -0.28%; `Cc1ccc2[nH]c3c(=O)n(CC(=O)NCCc4ccc(Cl)cc4)ncc3c2c1`: -0.13%.
Next, `CCn1c(/C=C/c2ccc([N+](=O)[O-])o2)nc2ccccc2c1=O`: 1.88%; `Cc1ccc(/C=C(\C#N)C(=O)Nc2cccc3ncccc23)o1`: -0.29%.
Next, `COc1ccccc1NC(=O)C1CCCN1S(=O)(=O)c1ccc(Cl)cc1` (stereo unspecified): -0.11%; `COc1ccc(C(=O)C2CCCN(Cc3cccn3-c3ccccn3)C2)c(C)c1` (stereo unspecified): -0.17%; `Cc1cc(/C=N/NC(=O)CC2(C)OCCO2)c(C)n1-c1ccc(Cl)c(Cl)c1`: 0.16%.
In the case of `Cc1nn(C)cc1C(=O)Nc1ccccc1Br`, the inhibition was -0.15%.
The same measure for `O=C(Nc1ccc(NC(=O)c2cccs2)cc1)c1ccc2ccccc2c1`: 0.05%; for `CCOc1ccc(/C=C2\SC(=S)N(NC(=O)c3ccncc3)C2=O)cc1OC`: -0.14%; for `O=C(CN1C(=O)C2C3CCC(C3)C2C1=O)Oc1ccc2ccccc2c1` (stereo unspecified): 0.12%.
Next, `CCCCCC(=O)Nc1ccc(C(=O)N/N=C/c2ccc([N+](=O)[O-])cc2)cc1`: -0.14%; `NNC(=O)COc1ccc(C2SCCS2)cc1`: -0.31%; `O=C(NCc1ccccc1)C(=O)NCC1OCCN1S(=O)(=O)c1ccc(Br)cc1` (stereo unspecified): -0.13%.
Next, `O=C(Cc1ccc(Br)cc1)N1CCN(c2ccccn2)CC1`: -0.14%; `CCOc1ccc2nc(Cl)c(C3CC(c4ccccc4)=NN3C(=O)c3cccs3)cc2c1` (stereo unspecified): 0%; `COc1ccccc1/C=C/C=N/n1c(-c2ccc(Cl)cc2Cl)n[nH]c1=S`: 0.32%.
For `COc1ccc2sc(-c3ccccc3OC)c(-c3ccc(OCCN4CCCC4)cc3)c2c1`, the inhibition is 5.13%.
Next, `O=C(CSc1nnc(-c2cccnc2)n1Cc1ccco1)c1ccc(Cl)c(Cl)c1`: 0.13%; `CC(C)C(=O)N1CCC2(CC1)Oc1ccc(F)cc1C(=O)C21CC(c2ccccc2)=NO1` (stereo unspecified): 45.9% (active).

Source of the values: PubChem BioAssay AID588518 (NMMLSC, 2011).
